{"source": "PubChem BioAssay AID435005", "about": "(Broad Institute, 2010)", "note": "Hit rate of the full screen: of about 300,000 compounds, about 2,400 (0.8%) were called active.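 The calls were made as follows: active = Every replicate reaches about 75%, or at least half do and their mean reaches it too (limit read from the data); inconclusive = At least half of replicates reach the limit but their mean does not; inactive = Under half of replicates reach the limit.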 The sample as a whole holds a higher share of actives than the screen did.", "data": [{"experiment": "INS-1E beta cell survival under cytokines – luminescence, primary screen (AID 435005);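 also: 0% = cytokine-treated negative control wells and 100% = positive control rescue; higher means more ATP so stronger rescue from cytokine killing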", "settings": "INS-1E cytokine-induced death, ATP luminescence, 48 h; active compounds read high; concentration not given here", "values": [{"smiles": "CCOc1cccc(=NC2CCCCC2)c2c(C)[nH]c(C)c12", "protection from apoptosis": "115% (active)"}, {"smiles": "CCCCCCCCCCCCn1ccc(=N)cc1", "protection from apoptosis": "117% (active)"}, {"smiles": "C[C@]12CCC3C(CC[C@H]4C[C@@H](O)CC[C@]34C)C1C[C@@H](O)[C@H]2O", "note": "(stereo not given in full)", "protection from apoptosis": "0.154% (inactive)"}, {"smiles": "CCC(=O)c1ccc(OCC(=O)N2CCN(CC(=O)Nc3ccc(C)cc3)CC2)cc1", "protection from apoptosis": "4.28% (inactive)"}, {"smiles": "Clc1cccc(Cl)c1Cl", "protection from apoptosis": "5.51% (inactive)"}, {"smiles": "C[C@]12CCC3C(CC[C@H]4C[C@@H](O)CC[C@]34C)C1CC[C@@H]2O", "note": "(stereo not given in full)", "protection from apoptosis": "1.25% (inactive)"}, {"smiles": "COC(=O)C1=C(c2ccccc2OCc2ccccc2)C[C@@H]2CC[C@H]1N2C(=O)NCc1ccc(OC)cc1", "protection from apoptosis": "-9.52% (inactive)"}, {"smiles": "O=C1C2(Cl)C3(Cl)C4(Cl)C(Cl)(Cl)C5(Cl)C3(Cl)C1(Cl)C5(Cl)C24Cl", "note": "(stereo not given)", "protection from apoptosis": "-14.2% (inactive)"}, {"smiles": "C[C@]12CC[C@H](O)CC1=C([N+](=O)[O-])CC1C2CC[C@@]2(C)C1CC[C@@H]2O", "note": "(stereo not given in full)", "protection from apoptosis": "-1.49% (inactive)"}, {"smiles": "COC(=O)C1=C(c2ccc(F)cc2OCc2ccccc2)C[C@@H]2CC[C@H]1N2C(=O)NCc1ccc(OC)c(OC)c1", "protection from apoptosis": "-1.83% (inactive)"}]}]}
